In PubChem BioAssay (NCATS):
Inconclusive results are not listed. Where a call stands in place of a potency, no number is given. Unmarked numbers belong to inactive results. Calls of active or inactive are those of the source. Calls follow the shape of the dose curve; as a rule, active = well fitted inhibition curve with a large enough effect; inconclusive = small, poorly fitted or top-dose-only effect; inactive = flat fitted curve, though single readings scatter.

How the values were obtained:
[1] = qHTS profiling for inhibitors of Plasmodium falciparum proliferation (AID 504749); also: nearly all actives have a fitted effect of over 60% in size; conditions: P. falciparum in erythrocytes, SYBR Green DNA, 72 h
In short: (§1)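 Readout was DNA-dye fluorescence from lysed cultures, ex 485/em 535 nm. Parasitized red cells had grown 72 h with compound; data scaled between 0.29 uM artemisinin and DMSO wells and corrected using vehicle-only plates.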

[2] = system: 3D7; assay: as above; conditions: P. falciparum in erythrocytes, SYBR Green DNA, 72 h; series mostly up to 28.7 µM
In short: as §1

[3] = system: 7G8; assay: as above; conditions: P. falciparum in erythrocytes, SYBR Green DNA, 72 h; series mostly up to 28.7 µM
In short: as §1

[4] = system: AA1029; assay: as above; conditions: P. falciparum in erythrocytes, SYBR Green DNA, 72 h; series mostly up to 28.7 µM
In short: as §1

[5] = system: AS120; assay: as above; conditions: P. falciparum in erythrocytes, SYBR Green DNA, 72 h; series mostly up to 28.7 µM
In short: as §1

[6] = system: ATS189; assay: as above; conditions: P. falciparum in erythrocytes, SYBR Green DNA, 72 h; series mostly up to 28.7 µM
In short: as §1

[7] = system: ATS95; assay: as above; conditions: P. falciparum in erythrocytes, SYBR Green DNA, 72 h; series mostly up to 28.7 µM
In short: as §1

[8] = system: C2A; assay: as above; conditions: P. falciparum in erythrocytes, SYBR Green DNA, 72 h; series mostly up to 28.7 µM
In short: as §1

[9] = system: CP185; assay: as above; conditions: P. falciparum in erythrocytes, SYBR Green DNA, 72 h; series mostly up to 28.7 µM
In short: as §1

[10] = system: CP191; assay: as above; conditions: P. falciparum in erythrocytes, SYBR Green DNA, 72 h; series mostly up to 28.7 µM
In short: as §1

[11] = system: CP192; assay: as above; conditions: P. falciparum in erythrocytes, SYBR Green DNA, 72 h; series mostly up to 28.7 µM
In short: as §1

[12] = system: CP194; assay: as above; conditions: P. falciparum in erythrocytes, SYBR Green DNA, 72 h; series mostly up to 28.7 µM
In short: as §1

[13] = at 28.7 µM (top of the series), parasite line A
[14] = at 28.7 µM (top of the series), parasite line B
Potency is read from the fitted curve at half-maximal effect.

Row | SMILES | activity, negative = inhibition [1, 13] [%] | activity, negative = inhibition [1, 14] [%] | Potency [2] | Potency [3] | Potency [4] | Potency [5] | Potency [6] | Potency [7] | Potency [8] | Potency [9] | Potency [10] | Potency [11] | Potency [12] | activity, negative = inhibition ([1]; at 12.8 µM (top of the series), parasite line A) [%] | activity, negative = inhibition ([1]; at 12.8 µM (top of the series), parasite line B) [%] | Potency ([1]; parasite line A) | Potency ([1]; parasite line B)
1 | C[C@H](O)CN(C)C | 9.28 | 3.53 | inactive | inactive | inactive | inactive | inactive | inactive | inactive | inactive | inactive | inactive | inactive |  |  |  | 
2 | COc1ccc(-c2noc(CC(=O)O)c2-c2ccc(OC)cc2)cc1 | 5.47 | 9.58 | inactive | inactive | inactive | inactive | inactive | inactive | inactive | inactive | inactive | inactive | inactive |  |  |  | 
3 | C=C(C)C1CC=C(C)CC1 (stereo unspecified) | 7.1 | 5.88 | inactive | inactive | inactive | inactive | inactive | inactive | inactive | inactive | inactive | inactive | inactive |  |  |  | 
4 | Cc1ccccn1 | 14.6 | 15 | inactive | inactive | inactive | inactive | inactive | inactive | inactive | inactive | inactive | inactive | inactive |  |  |  | 
5 | CC1=C(/C=C/C(C)=C/C=C/C(C)=C/C(=O)Oc2c(C)c(C)c3c(c2C)CC[C@@](C)(CCC[C@H](C)CCC[C@H](C)CCCC(C)C)O3)C(C)(C)CCC1 | 5.64 | 7.26 | inactive | inactive | inactive | inactive | inactive | inactive | inactive | inactive | inactive | inactive | inactive |  |  |  | 
6 | CN(CCO)CC(O)Cn1cnc2c1c(=O)n(C)c(=O)n2C (stereo unspecified) (tested in a mixture with another compound) | 12.7 | 12.8 | inactive | inactive | inactive | inactive | inactive | inactive | inactive | inactive | inactive | inactive | inactive |  |  |  | 
7 | CCC(Cc1c(I)cc(I)c(O)c1I)C(=O)O (stereo unspecified) | 0.0242 | -1.87 | inactive | inactive | inactive | inactive | inactive | inactive | inactive | inactive | inactive | inactive | inactive |  |  |  | 
8 | CC(C)NCC(O)COc1ccccc1-n1cccc1 (stereo unspecified) | 18.2 | -1.41 | inactive | 7.08 µM (active) | inactive | inactive | inactive | inactive | inactive | inactive | inactive | inactive | inactive |  |  |  | 
9 | C[Se]CC[C@H](N)C(=O)O | 7.69 | 13.1 | inactive | inactive | inactive | inactive | inactive | inactive | inactive | inactive | inactive | inactive | inactive |  |  |  | 
10 | CN1c2c(nc(N)[nH]c2=O)NCC1CNc1ccc(C(=O)NC(CCC(=O)O)C(=O)O)cc1 (stereo unspecified) | 2.92 | -8.81 | inactive | inactive | inactive | inactive | inactive | inactive | inactive | inactive | inactive | inactive | inactive |  |  |  | 
11 | OC[C@H]1O[C@@](CO)(O[C@H]2O[C@H](CO)[C@@H](O)[C@H](O)[C@H]2O)[C@@H](O)[C@@H]1O | 11.2 | -0.203 | inactive | inactive | inactive | inactive | inactive | inactive | inactive | inactive | inactive | inactive | inactive |  |  |  | 
12 | O=C1NCCN1c1ncc([N+](=O)[O-])s1 |  |  | inactive | inactive | inactive | inactive | inactive | inactive | inactive | inactive | inactive | inactive | inactive | -20 | -14.4 |  | 
13 | CCCCC | 7.05 | 20.9 | inactive | inactive | inactive | inactive | inactive | inactive | inactive | inactive | inactive | inactive | inactive |  |  |  | 
14 | CC(/C=C/C=C(\C)C(=O)O[C@@H]1O[C@H](CO[C@@H]2O[C@H](CO)[C@@H](O)[C@H](O)[C@H]2O)[C@@H](O)[C@H](O)[C@H]1O)=C\C=C\C=C(C)\C=C\C=C(/C)C(=O)O[C@@H]1O[C@H](CO[C@@H]2O[C@H](CO)[C@@H](O)[C@H](O)[C@H]2O)[C@@H](O)[C@H](O)[C@H]1O | 7.84 | -1.1 | inactive | inactive | inactive | inactive | inactive | inactive | inactive | inactive | inactive | inactive | inactive |  |  |  | 
15 | O=C(NNCS(=O)(=O)O)c1ccncc1 | 13.1 | 6.08 | inactive | inactive | inactive | inactive | inactive | inactive | inactive | inactive | inactive | inactive | inactive |  |  |  | 
16 | COc1ccc(/C=N/NC(=O)c2ccncc2)c(C(=O)O)c1OC | 15.9 | -6.37 | inactive | inactive | inactive | inactive | inactive | inactive | inactive | inactive | inactive | inactive | inactive |  |  |  | 

Row | SMILES | activity, negative = inhibition [1, 13] [%] | activity, negative = inhibition [1, 14] [%] | Potency [2] | Potency [3] | Potency [4] | Potency [5] | Potency [6] | Potency [7] | Potency [8] | Potency [9] | Potency [10] | Potency [11] | Potency [12] | activity, negative = inhibition ([1]; at 12.8 µM (top of the series), parasite line A) [%] | activity, negative = inhibition ([1]; at 12.8 µM (top of the series), parasite line B) [%] | Potency ([1]; parasite line A) | Potency ([1]; parasite line B)
17 | CNC(=O)OCc1cccc(COC(=O)NC)n1 | 3.63 | 1.01 | inactive | inactive | inactive | inactive | inactive | inactive | inactive | inactive | inactive | inactive | inactive |  |  |  | 
18 | CNC(=O)C[C@@H](N)C(=O)N[C@@H](C(=O)N[C@@H]1C(=O)N2[C@@H]1SC(C)(C)[C@@H]2C(=O)O)c1ccc(O)cc1 | 11.3 | 15.8 | inactive | inactive | inactive | inactive | inactive | inactive | inactive | inactive | inactive | inactive | inactive |  |  |  | 
19 | O=C(NCCNCC(O)COc1ccc(O)cc1)N1CCOCC1 (stereo unspecified) | 8.13 | 8.21 | inactive | inactive | inactive | inactive | inactive | inactive | inactive | inactive | inactive | inactive | inactive |  |  |  | 
20 | COc1ccc2c(c1)OC(C)(C)C(c1ccccc1)C2c1ccc(OCCN2CCCC2)cc1 (stereo unspecified) |  |  | 3.16 µM (active) | 2.82 µM (active) | 3.55 µM (active) | 3.16 µM (active) | 3.55 µM (active) | 5.01 µM (active) | 4.47 µM (active) | 3.98 µM (active) | 2.51 µM (active) | 10.7 µM (active) | 6.75 µM (active) |  |  | 2.24 µM (active) | 3.98 µM (active)
21 | CCOC(=O)[C@@H](N)CS | -7.81 | 16.4 | inactive | inactive | inactive | inactive | inactive | inactive | inactive | inactive | inactive | inactive | inactive |  |  |  | 
22 | CCCCC(CC)COS(=O)(=O)O (stereo unspecified) | 12.8 | 12.3 | inactive | inactive | inactive | inactive | inactive | inactive | inactive | inactive | inactive | inactive | inactive |  |  |  | 
23 | O=C(O)[C@H]1CN(C/C=C/P(=O)(O)O)CCN1 | 5.03 | 6.62 | inactive | inactive | inactive | inactive | inactive | inactive | inactive | inactive | inactive | inactive | inactive |  |  |  | 
24 | C(=C\c1ccncc1)/c1ccccc1 | -2.95 | -9.52 | inactive | 12.6 µM (active) | inactive | inactive | inactive | inactive | inactive | inactive | inactive | inactive | inactive |  |  |  | 
25 | CCOC(=S)SSC(=S)OCC | 12.6 | -0.533 | inactive | inactive | inactive | inactive | inactive | inactive | inactive | inactive | inactive | inactive | inactive |  |  |  | 
26 | C[C@H](CCCC(C)(C)O)[C@H]1CC[C@H]2[C@@H]3CC=C4C[C@@H](O)CC[C@]4(C)[C@H]3CC[C@]12C | 13.3 | 17.1 | inactive | 11.2 µM (active) | inactive | inactive | inactive | inactive | inactive | inactive | inactive | inactive | inactive |  |  |  | 
27 | CC(C)(COP(=O)(O)OP(=O)(O)OC[C@H]1O[C@@H](n2cnc3c(N)ncnc32)[C@H](O)[C@@H]1OP(=O)(O)O)C(O)C(=O)NCCC(=O)NCCS (stereo partly specified) | 7.03 | 2.39 | inactive | inactive | inactive | inactive | inactive | inactive | inactive | inactive | inactive | inactive | inactive |  |  |  | 
28 | N=C(N)n1cccn1 | -11.6 | 1.65 | inactive | inactive | inactive | inactive | inactive | inactive | inactive | inactive | inactive | inactive | inactive |  |  |  | 
29 | CCN(CC)CCOc1ccccc1OC | -4.79 | -3.67 | inactive | inactive | inactive | inactive | inactive | inactive | inactive | inactive | inactive | inactive | inactive |  |  |  | 
30 | NCC[C@H](O)C(=O)N[C@@H]1C[C@H](N)[C@@H](O[C@H]2O[C@H](CN)CC[C@H]2N)[C@H](O)[C@H]1O[C@H]1O[C@H](CO)[C@@H](O)[C@H](N)[C@H]1O | -7.43 | 9.77 | inactive | inactive | inactive | inactive | inactive | inactive | inactive | inactive | inactive | inactive | inactive |  |  |  | 
31 | COC(=O)CCC[N+](C)(C)C | 18.8 | 3.25 | inactive | inactive | inactive | inactive | inactive | inactive | inactive | inactive | inactive | inactive | inactive |  |  |  | 
32 | CC(C)O | 2.73 | 13.2 | inactive | inactive | inactive | inactive | inactive | inactive | inactive | inactive | inactive | inactive | inactive |  |  |  | 
